In PubChem BioAssay AID1159580 (chemical genetic matrix, 2015):
Where “and” joins values, the source holds several entries; their conditions need not be identical. Identical values can stand only once. Hit rate of the full screen: of about 5,500 compounds, about 2,000 (36%) were called active. Not shown: some 18% with an inconclusive outcome. No stated cut-off is given here; in the data, active means normalized growth mostly below about 0.91 (no sharp cut-off); inconclusive means no clear call, values can overlap the other calls; inactive means mostly above about 0.92. The list shows a part of the results.

Experiment: chemical genetic growth profiling, strain panel (AID 1159580);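 further: tested at 20 µM; growth read once vehicle control cultures reached saturation at 30 °C; 1 = growth at the plate median or of vehicle wells; lower values mean less growth of the strain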
Conditions: growth OD

Measured: normalized growth

COc1ccc2[nH]cc(CCNC(C)=O)c2c1
inactive: S. cerevisiae deletion strains, locus YJR075W, strain HOC1, hits give low values 1.07 | S. cerevisiae deletion strains, locus YKL009W, strain mrt4, hits give low values 1.01 | S. cerevisiae deletion strains, locus YKL068W, hits give low values 1.01 | S. cerevisiae deletion strains, locus YKL085W, strain MDH1 (second series), hits give low values 1.01 | S. cerevisiae deletion strains, locus YKL085W, strain MDH1, hits give low values 1.01 | S. cerevisiae deletion strains, locus YKL160W, strain elf1, hits give low values 0.979 | S. cerevisiae deletion strains, locus YKL190W, strain CNB1, hits give low values 1 | S. cerevisiae deletion strains, locus YKR001C, strain vps1, hits give low values 1.03 | S. cerevisiae deletion strains, locus YKR026C, strain gcn3, hits give low values 0.97 | S. cerevisiae deletion strains, locus YKR091W, strain srl3, hits give low values 0.969 | S. cerevisiae deletion strains, locus YLL001W, strain dnm1, hits give low values 0.971 | S. cerevisiae deletion strains, locus YLL026W, hits give low values 0.979 | S. cerevisiae deletion strains, locus YLL041C, strain sdh2, hits give low values 0.977 | S. cerevisiae deletion strains, locus YLR027C, strain aat2, hits give low values 0.975 | S. cerevisiae deletion strains, locus YLR039C, strain RIC1, hits give low values 1.04 | S. cerevisiae deletion strains, locus YLR058C, strain SHM2, hits give low values 1.01 | S. cerevisiae deletion strains, locus YLR102C, strain apc9, hits give low values 1.03 | S. cerevisiae deletion strains, locus YLR113W, strain HOG1, hits give low values 1 | S. cerevisiae deletion strains, locus YLR221C, strain rsa3, hits give low values 0.969 | S. cerevisiae deletion strains, locus YLR258W, strain gsy2, hits give low values 0.973 | S. cerevisiae deletion strains, locus YLR262C, strain YPT6 (second series), hits give low values 0.987 | S. cerevisiae deletion strains, locus YLR262C, strain YPT6, hits give low values 1.02 | S. cerevisiae deletion strains, locus YLR268W, strain sec22, hits give low values 1.03 | S. cerevisiae deletion strains, locus YLR320W, strain mms22, hits give low values 0.955 | S. cerevisiae deletion strains, locus YLR330W, strain CHS5, hits give low values 1.01 | S. cerevisiae deletion strains, locus YLR342W, strain FKS1 (second series), hits give low values 1.01 | S. cerevisiae deletion strains, locus YLR342W, strain FKS1, hits give low values 0.983 | S. cerevisiae deletion strains, locus YLR357W, strain rsc2, hits give low values 0.93 | S. cerevisiae deletion strains, locus YLR370C, strain arc18, hits give low values 0.974 | S. cerevisiae deletion strains, locus YLR371W, strain rom2, hits give low values 1.02 | S. cerevisiae deletion strains, locus YLR384C, strain iki3, hits give low values 0.951 | S. cerevisiae deletion strains, locus YLR418C, strain cdc73, hits give low values 1.05 | S. cerevisiae deletion strains, locus YML016C, strain PPZ1, hits give low values 1.01 | S. cerevisiae deletion strains, locus YML032C, strain rad52, hits give low values 1.03 | S. cerevisiae deletion strains, locus YML120C, strain ndi1, hits give low values 0.982 | S. cerevisiae deletion strains, locus YML124C, strain tub3, hits give low values 1.02 | S. cerevisiae deletion strains, locus YMR058W, strain fet3, hits give low values 0.974 | S. cerevisiae deletion strains, locus YMR078C, strain ctf18, hits give low values 1.03 | S. cerevisiae deletion strains, locus YMR125W, strain sto1, hits give low values 0.956 | S. cerevisiae deletion strains, locus YMR129W, hits give low values 0.977 | S. cerevisiae deletion strains, locus YMR205C, strain PFK2, hits give low values 0.979 | S. cerevisiae deletion strains, locus YMR223W, strain ubp8, hits give low values 1.03 | S. cerevisiae deletion strains, locus YMR231W, strain pep5, hits give low values 0.957 | S. cerevisiae deletion strains, locus YMR263W, strain SAP30, hits give low values 1.01 | S. cerevisiae deletion strains, locus YMR307W, strain GAS1, hits give low values 1.05 and 0.978 | S. cerevisiae deletion strains, locus YNL067W, strain RPL9B, hits give low values 1.01 | S. cerevisiae deletion strains, locus YNL071W, strain lat1, hits give low values 0.975 | S. cerevisiae deletion strains, locus YNL128W, strain TEP1, hits give low values 1.02 | S. cerevisiae deletion strains, locus YNL153C, strain GIM3, hits give low values 1.01 | S. cerevisiae deletion strains, locus YNL175C, strain NOP13, hits give low values 1.02 | S. cerevisiae deletion strains, locus YNL183C, strain NPR1, hits give low values 0.942 | S. cerevisiae deletion strains, locus YNL197C, strain WHI3, hits give low values 1.01 | S. cerevisiae deletion strains, locus YNL209W, strain ssb2, hits give low values 0.971 | S. cerevisiae deletion strains, locus YNL224C, strain SQS1, hits give low values 1 | S. cerevisiae deletion strains, locus YNL233W, strain BNI4, hits give low values 1.02 | S. cerevisiae deletion strains, locus YNL248C, strain rpa49, hits give low values 0.968 | S. cerevisiae deletion strains, locus YNL250W, strain rad50, hits give low values 1.04 | S. cerevisiae deletion strains, locus YNL271C, strain bni1, hits give low values 1.05 | S. cerevisiae deletion strains, locus YNL298W, strain CLA4, hits give low values 1.03 | S. cerevisiae deletion strains, locus YNL307C, strain MCK1, hits give low values 1.04 | S. cerevisiae deletion strains, locus YNL322C, strain KRE1 (second series), hits give low values 0.968 | S. cerevisiae deletion strains, locus YNL322C, strain KRE1, hits give low values 1 | S. cerevisiae deletion strains, locus YNR049C, strain mso1, hits give low values 0.972 | S. cerevisiae deletion strains, locus YNR052C, strain pop2, hits give low values 1.03 | S. cerevisiae deletion strains, locus YOL006C, strain TOP1, hits give low values 1.07 | S. cerevisiae deletion strains, locus YOL012C, strain htz1 1.19 | S. cerevisiae deletion strains, locus YOL147C, strain pex11, hits give low values 1.02 | S. cerevisiae deletion strains, locus YOR001W, strain rrp6, hits give low values 0.988 | S. cerevisiae deletion strains, locus YOR061W, strain CKA2, hits give low values 1.01 | S. cerevisiae deletion strains, locus YOR069W, strain VPS5, hits give low values 0.997 | S. cerevisiae deletion strains, locus YOR070C, strain gyp1, hits give low values 0.988 | S. cerevisiae deletion strains, locus YOR080W, strain dia2, hits give low values 0.972 | S. cerevisiae deletion strains, locus YOR083W, strain WHI5 (second series), hits give low values 1.01 | S. cerevisiae deletion strains, locus YOR083W, strain WHI5, hits give low values 0.98 | S. cerevisiae deletion strains, locus YOR106W, strain vam3, hits give low values 0.982 | S. cerevisiae deletion strains, locus YOR136W, strain idh2, hits give low values 1.04 | S. cerevisiae deletion strains, locus YOR144C, strain elg1, hits give low values 1.02 | S. cerevisiae deletion strains, locus YOR184W, strain ser1, hits give low values 1.04 | S. cerevisiae deletion strains, locus YOR231W, strain MKK1, hits give low values 1.02 | S. cerevisiae deletion strains, locus YOR265W, strain rbl2, hits give low values 0.984 | S. cerevisiae deletion strains, locus YOR270C, strain vph1, hits give low values 0.966 | S. cerevisiae deletion strains, locus YOR290C, strain snf2, hits give low values 0.972 | S. cerevisiae deletion strains, locus YOR316C, strain cot1, hits give low values 1.03 | S. cerevisiae deletion strains, locus YPL051W, strain arl3, hits give low values 0.967 | S. cerevisiae deletion strains, locus YPL055C, strain LGE1, hits give low values 1.04 | S. cerevisiae deletion strains, locus YPL078C, strain atp4, hits give low values 0.977 | S. cerevisiae deletion strains, locus YPL106C, strain sse1, hits give low values 0.978 | S. cerevisiae deletion strains, locus YPL240C, strain hsp82, hits give low values 0.977 | S. cerevisiae deletion strains, locus YPL241C, strain CIN2, hits give low values 1 | S. cerevisiae deletion strains, locus YPL256C, strain CLN2, hits give low values 1.01 | S. cerevisiae deletion strains, locus YPR119W, strain clb2, hits give low values 1.02 | S. cerevisiae deletion strains, locus YPR141C, strain kar3, hits give low values 1.03 | S. cerevisiae deletion strains, locus YPR163C, strain tif3, hits give low values 1.02 | S. cerevisiae deletion strains, locus YPR167C, strain met16, hits give low values 1.03 | S. cerevisiae deletion strains, strain wtn01, hits give low values 1.02 | S. cerevisiae strains, strain wild type, hits give low values 1.01
